In PubChem BioAssay (NCATS):
Several values for one entry are separate records, joined by “and”; a condition that tells them apart may be missing. Equal entries are not always repeated. Inconclusive results are not listed. Activity calls are given as the source filed them. Unless noted, the call rests on the fitted dose curve; in most records, active means well fitted curve in either direction with a large enough effect (not every such curve was filed as active); inconclusive means small, poorly fitted or top-dose-only effect, or another doubt; inactive means flat fitted curve, though single readings scatter.

What was measured:
[1] = biological target: Lysosomal acid glucosylceramidase (Homo sapiens) (UniProt P04062); assay: Glucocerebrosidase-p2 (AID 348; in the data active means potency below about 10 µM; further: potency means the concentration at half of the fitted maximal effect); conditions: purified GBA, blue fluorogenic substrate, 40 min
Outline: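 Compounds titrated from 0.6 nM upwards against 0.2 nM enzyme in pH 5.9 citric acid/KH2PO4, taurocholate, tween-20; blue fluorogenic substrate 80 uM, 40 min room temperature, stopped and read Ex 365/Em 440 for AC50.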

[2] = AP1 Signaling Pathway (AID 357); conditions: ME-180 AP-1-bla reporter, EGF-induced, beta-lactamase ratio, 5 h; at 7.69 µM (top of the series) unless noted;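 further: ME-180 reporter cells stimulated with EGF at its EC50 level; on the % scale 0 is the no-effect control and ±100 the full control effect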
Outline: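 Read-out was the 460nm/530nm emission ratio (excitation 405nm) after CCF4 loading for 2.5 hours at room temperature. Cells carried an AP-1-driven beta-lactamase reporter, were stimulated with EC50 EGF plus compound for 5 hours, and AC50 values came from titrations.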

[3] = NFAT Signaling Pathway (AID 444); conditions: Jurkat NFAT-bla M1, carbachol, beta-lactamase ratio, 5 h; at 7.69 µM (top of the series) unless noted;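 further: carbachol stimulus at about its EC50 of 1 µM final; on the % scale 0 is the no-effect control and ±100 the full control effect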
Outline: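 Read-out: CCF4 FRET ratio (460 nm/530 nm) after 1 h RT dye loading, used for %activity and AC50 from titration series. Cells: Jurkat NFAT-β-lactamase/M1 line, treated with compound plus 1 uM carbachol for 5 h, 37 °C.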

[4] = Stat Signaling Pathway (AID 446); conditions: ME-180 SIE beta-lactamase reporter, IL-6 stimulated, 5 h; at 7.69 µM (top of the series) unless noted;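 further: ME-180 cervical cancer cells given 40 pM IL-6 alongside compound; SIE-controlled beta-lactamase reporter measured as 460/530 nm FRET emission ratio; on the % scale 0 is the no-effect control and ±100 the full control effect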
Outline: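 Screening format detects activators and inhibitors alike: ME-180 SIE-bla cells stimulated at 40 pM IL-6 for 5 hrs with compound, then dual-emission beta-lactamase read at 405 nm excitation.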

[5] = biological target: Glucocorticoid receptor (Homo sapiens) (UniProt P04150); assay: GR-GFP Redistribution (AID 450;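 active means compounds whose dose series gives a full or clear partial fitted curve of increased nuclear translocation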; further: potency means the concentration at half of the fitted maximal effect); conditions: U2OS GR-GFP nuclear translocation, laser cytometry, 2 h
[6] = biological target: Glucocorticoid receptor (Homo sapiens) (UniProt P04150); assay: GR-EFC Redistribution (AID 451; calls by dose curve; further: potency means the concentration at half of the fitted maximal effect); conditions: CHO-K1 GR-EFC translocation, beta-gal luminescence, 2 h
Outline: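 Translocation of GR-ED fusion to nuclear EA restores b-gal, read by luminescence after 1 h room-temperature detection. Engineered CHO-K1 biosensor cells, 1,000/well, exposed 2 h at 37 C to titrations up to 46 uM final.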

[7] = biological target: Mitogen-activated protein kinase 10 (Mus musculus) (UniProt Q61831); assay: JNK3 AlphaScreen Assay (AID 530); conditions: JNK3 lysate, c-Jun phosphorylation; series mostly up to 11.4 µM;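 further: kinase came from lysate of stimulated human HepG2 cells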; further: potency means the concentration at half of the fitted maximal effect;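 on activity change, negative = inhibition: signal reports phosphorylation of biotinylated GST-cJun 1-79 at Ser73 with 10 µM ATP; on the % scale 0 is the no-effect control and ±100 the full control effect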
Outline: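 Room-temperature AlphaScreen kinase assay; pre-activated HepG2 lysate as JNK3 source, biotin-GST-cJun(1-79) substrate, 10 uM ATP, compound 15 min preincubation.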

[8] = biological target: 3',5'-cyclic-AMP phosphodiesterase 4B (Homo sapiens) (UniProt Q07343); assay: qHTS Assay for Inhibitors of PDE-IV (AID 607; active means well fitted activation curve with a large enough effect in the main read-out, with a control signal flat, not every such curve was filed as active; further: % of control where 0% means no effect); conditions: HEK293 ACTOne CNG channel cells, membrane potential fluorescence; series mostly up to 22.9 µM
Outline: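 The readout is membrane depolarisation from a cAMP-sensing CNG channel, detected with a potential dye at ex 535/em 590. Cells were HEK293-derived (endogenous PDE-IV) at 1000 cells/well, titrated up to 22.9 uM final.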

Lysosomal acid glucosylceramidase (Homo sapiens), sequence (P04062 whole entry, looked up): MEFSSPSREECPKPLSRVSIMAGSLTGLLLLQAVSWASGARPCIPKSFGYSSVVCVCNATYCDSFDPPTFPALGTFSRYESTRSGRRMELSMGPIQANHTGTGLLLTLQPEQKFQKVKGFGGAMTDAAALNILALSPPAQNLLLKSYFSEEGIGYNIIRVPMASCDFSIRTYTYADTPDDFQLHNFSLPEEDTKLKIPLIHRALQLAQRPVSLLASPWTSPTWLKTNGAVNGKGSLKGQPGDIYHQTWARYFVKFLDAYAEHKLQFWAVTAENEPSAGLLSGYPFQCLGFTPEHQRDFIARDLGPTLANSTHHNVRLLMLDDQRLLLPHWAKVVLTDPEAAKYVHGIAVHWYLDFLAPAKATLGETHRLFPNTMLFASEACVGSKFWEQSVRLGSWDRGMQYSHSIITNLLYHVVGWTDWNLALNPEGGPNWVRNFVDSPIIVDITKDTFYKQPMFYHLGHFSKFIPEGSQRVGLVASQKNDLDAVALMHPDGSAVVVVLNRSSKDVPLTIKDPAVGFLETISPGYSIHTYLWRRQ
Glucocorticoid receptor (Homo sapiens), sequence (P04150 whole entry, looked up, the tested form may be a part): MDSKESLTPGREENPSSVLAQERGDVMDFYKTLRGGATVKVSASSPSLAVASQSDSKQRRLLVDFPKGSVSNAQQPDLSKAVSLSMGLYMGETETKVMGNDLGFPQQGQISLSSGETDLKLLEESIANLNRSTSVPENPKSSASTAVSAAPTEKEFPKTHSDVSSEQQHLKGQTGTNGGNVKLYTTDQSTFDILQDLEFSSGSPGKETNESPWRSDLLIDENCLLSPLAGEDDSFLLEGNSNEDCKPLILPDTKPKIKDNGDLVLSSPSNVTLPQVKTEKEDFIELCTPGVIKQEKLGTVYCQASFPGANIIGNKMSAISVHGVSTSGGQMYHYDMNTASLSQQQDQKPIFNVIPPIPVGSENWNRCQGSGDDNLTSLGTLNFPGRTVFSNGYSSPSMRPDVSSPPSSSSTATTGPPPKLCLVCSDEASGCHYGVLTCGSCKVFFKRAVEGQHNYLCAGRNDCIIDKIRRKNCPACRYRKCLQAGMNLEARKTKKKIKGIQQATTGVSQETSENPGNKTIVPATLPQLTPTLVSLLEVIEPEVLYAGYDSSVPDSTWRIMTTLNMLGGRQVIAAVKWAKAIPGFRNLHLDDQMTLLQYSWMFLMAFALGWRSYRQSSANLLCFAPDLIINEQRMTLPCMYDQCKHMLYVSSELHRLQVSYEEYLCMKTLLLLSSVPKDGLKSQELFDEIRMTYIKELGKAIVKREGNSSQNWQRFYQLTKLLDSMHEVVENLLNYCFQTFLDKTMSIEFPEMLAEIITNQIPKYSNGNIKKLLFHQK
3',5'-cyclic-AMP phosphodiesterase 4B (Homo sapiens), sequence (Q07343 whole entry, looked up): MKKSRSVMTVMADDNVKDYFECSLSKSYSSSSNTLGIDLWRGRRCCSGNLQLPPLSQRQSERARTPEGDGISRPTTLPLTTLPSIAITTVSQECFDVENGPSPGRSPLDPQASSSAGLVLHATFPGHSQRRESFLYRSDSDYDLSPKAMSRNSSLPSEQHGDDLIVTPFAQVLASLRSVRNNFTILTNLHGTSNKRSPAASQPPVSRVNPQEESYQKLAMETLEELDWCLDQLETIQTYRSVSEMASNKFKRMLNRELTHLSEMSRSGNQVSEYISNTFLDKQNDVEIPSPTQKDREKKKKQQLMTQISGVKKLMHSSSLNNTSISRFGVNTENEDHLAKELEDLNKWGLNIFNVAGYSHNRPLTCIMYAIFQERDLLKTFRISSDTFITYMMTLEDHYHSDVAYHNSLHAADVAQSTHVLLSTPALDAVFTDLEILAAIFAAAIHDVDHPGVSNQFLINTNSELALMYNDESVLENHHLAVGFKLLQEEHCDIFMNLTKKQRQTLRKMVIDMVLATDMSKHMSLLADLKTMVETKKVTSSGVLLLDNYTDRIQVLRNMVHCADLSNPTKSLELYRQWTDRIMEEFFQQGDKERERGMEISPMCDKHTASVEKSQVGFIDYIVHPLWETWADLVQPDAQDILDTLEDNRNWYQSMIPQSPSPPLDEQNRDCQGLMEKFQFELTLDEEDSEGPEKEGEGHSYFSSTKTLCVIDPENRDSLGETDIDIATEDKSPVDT

CSc1ccc(NC(=O)[C@H]2CCCC[C@@H]2C(=O)O)cc1
inactive: Potency [1] > 11.4 µM | activity change, negative = inhibition [2] 2.18% | activity change, negative = inhibition [3] 4.17% | activity, negative = inhibition [4] 3.36% | Potency [5] > 46 µM | Potency [6] > 9.22 µM | Potency [7] | Potency [8]

O=C1CCC[C@H]1C(=O)Nc1ccc2ccccc2c1
inactive: Potency [1] > 11.4 µM | activity change, negative = inhibition [2] 7.06% | activity change, negative = inhibition [3] 16.2% | activity, negative = inhibition [4] 8.65% | Potency [5] > 46 µM | Potency [6] > 9.22 µM | Potency [7] | Potency [8]

C[C@@H](CCC[C@@H]1SC[C@H]2NC(=O)N[C@H]12)C(=O)O
active: Potency [7] 0.0316 µM
inactive: Potency [1] > 11.4 µM | activity change, negative = inhibition [2] -0.543% | activity change, negative = inhibition [3] -21.7% | activity, negative = inhibition [4] -4.44% | Potency [5] > 46 µM | Potency [6] > 9.22 µM | Potency [8]

CN(C)CCCN=C(N)N
inactive: Potency [1] > 11.4 µM | activity change, negative = inhibition [2] 11.7% | activity change, negative = inhibition [3] 4.78% | activity, negative = inhibition [4] 2.14% | Potency [5] > 46 µM | Potency [6] > 9.22 µM | Potency [7] | Potency [8]

CC(NC(=O)c1ccccc1)(C(=O)O)C(=O)O
inactive: Potency [1] > 11.4 µM | activity change, negative = inhibition [2] 2.23% | activity change, negative = inhibition [3] -6.87% | activity, negative = inhibition [4] 14.4% | Potency [5] > 46 µM | Potency [6] > 9.22 µM | Potency [7] | Potency [8]

O=C(O)[C@H]1CCc2ccc3ccccc3c2[C@H]1c1cccc2ccccc12
inactive: Potency [1] > 11.4 µM | activity change, negative = inhibition [2] -12.8% | activity change, negative = inhibition [3] -25.8% | activity, negative = inhibition [4] -8.82% | Potency [5] > 46 µM | Potency [6] > 9.22 µM | Potency [7] | Potency [8]

C[N+](C)(C)c1ncnc2c1ncn2[C@@H]1C[C@H](O)[C@@H](CO)O1
inactive: Potency [1] > 11.4 µM | activity change, negative = inhibition [2] 2.41% | activity change, negative = inhibition [3] 9.78% | activity, negative = inhibition [4] 3.06% | Potency [5] > 46 µM | Potency [6] > 9.22 µM | Potency [7] | Potency [8]

COc1ccc2c(c1)CCc1c(-c3noc4c3CCc3cc(OC)ccc3-4)noc1-2
inactive: Potency [1] > 11.4 µM | activity change, negative = inhibition [2] -10.7% | activity change, negative = inhibition [3] -3.27% | activity, negative = inhibition [4] 2.75% | Potency [5] > 46 µM | Potency [6] > 9.22 µM | Potency [7] | Potency [8]

O=C1OC(c2ccc(O)c(-c3ccccc3)c2)(c2ccc(O)c(-c3ccccc3)c2)c2c(Cl)c(Cl)c(Cl)c(Cl)c21
inactive: Potency [1] > 11.4 µM | activity change, negative = inhibition [2] 10.7% | activity change, negative = inhibition [3] 19.3% | activity, negative = inhibition [4] 5.56% | Potency [5] > 46 µM | Potency [6] > 9.22 µM | Potency [7] | Potency [8]

NC(=O)C[C@@H](N)c1nn[nH]n1
inactive: Potency [1] > 11.4 µM | activity change, negative = inhibition [2] 9.01% | activity change, negative = inhibition [3] 14.8% | activity, negative = inhibition [4] 9.79% | Potency [5] > 46 µM | Potency [6] > 9.22 µM | Potency [7] | Potency [8]

O=C(O)CSCc1cccc2ccccc12
inactive: Potency [1] > 11.4 µM | activity change, negative = inhibition [2] -0.864% | activity change, negative = inhibition [3] 16.3% | activity, negative = inhibition [4] 2.65% | Potency [5] > 46 µM | Potency [6] > 9.22 µM | Potency [7] | Potency [8]

N=C(N)SCCc1ccccn1
inactive: Potency [1] > 11.4 µM | activity change, negative = inhibition [2] -8.38% and 0.949% | activity change, negative = inhibition [3] 3.85% and 12.3% | activity, negative = inhibition [4] -5.15% and -3.19% | Potency [5] > 46 µM | Potency [6] > 9.22 µM | Potency [7] | Potency [8]

CCCNc1ncnc2[nH]ncc12
inactive: Potency [1] > 11.4 µM | activity change, negative = inhibition [2] -4.57% | activity change, negative = inhibition [3] 5.61% | activity, negative = inhibition [4] -1.7% | Potency [5] > 46 µM | Potency [6] > 9.22 µM | Potency [7] | Potency [8]

CC(C)CCNc1ncnc2[nH]ncc12
inactive: Potency [1] > 11.4 µM | activity change, negative = inhibition [2] 6.28% | activity change, negative = inhibition [3] -25.7% | activity, negative = inhibition [4] -5.65% | Potency [5] > 46 µM | Potency [6] > 9.22 µM | Potency [7] | Potency [8]

O=CNc1ncn[nH]1
inactive: Potency [1] > 11.4 µM | activity change, negative = inhibition [2] -1.52% | activity change, negative = inhibition [3] -0.432% | activity, negative = inhibition [4] 8.03% | Potency [5] > 46 µM | Potency [6] > 9.22 µM | Potency [7] | Potency [8]
